# About 79,000 compounds went through this panel and 15% of them were active in at least one assay; those are over-represented in the sample as a whole. Values without a mark were called inactive. Activity calls are given as the source filed them. No stated cut-off is given here; in the data, active means growth inhibition above about 70%; inactive means the rest.
# Test: NCI Yeast Anticancer Drug Screen. Data for the rad50EPP+ strain (AID 151);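 further: 0% = growth of vehicle-treated control cultures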
# Conditions: S. cerevisiae rad50 mutant strain, hits give high values
# Protocol: Growth inhibition of yeast strains with defined genetic alterations is measured as a screen for potential anti-cancer activity. Selected strains with alterations in DNA damage repair or cell cycle control were exposed to compounds and growth inhibition was measured relative to vehicle treated controls. The strain used in this assay is rad50EPP+
Structure (SMILES),growth inhibition (at 1.2 µM),growth inhibition (at 3.7 µM),growth inhibition (at 11.0 µM),growth inhibition (at 33.0 µM),growth inhibition (at 100.0 µM)
O=C(O)c1cc2ccccc2c2c1C(=O)c1ccccc1-2,-23%,-36%,10%,47%,67%
COc1cccc2c1C(=O)c1c(O)c3c(c(O)c1C2=O)CC(O)(C(O)CO)CC3OC1CC(N2CCOCC2)C(O)C(C)O1 (stereo not given),84% (active),96% (active),97% (active),97% (active),97% (active)
Nc1ccc(F)cc1S,-19%,-19%,-37%,55%,97% (active)
CC1=CC(=C(c2ccc(N)cc2)c2ccc(N)cc2)C=CC1=N,15%,22%,20%,29%,51%
COc1cc(CSc2ccc(O)cc2)cc(O)c1O,-3%,-4%,-6%,-6%,0%
CC(=O)OC1CC2C(C)(C)C(=O)C=C[C@]2(C)C2CCC3(C)C(=CCC3[C@H](CO)C[C@H](O)C(=O)C(C)(C)O)[C@]12C (stereo not given in full),-34%,-35%,-39%,-39%,-31%
Nc1nc(N)c2nc(CNc3ccc(C(=O)NC(CCC(=O)O)C(=O)O)cc3F)cnc2n1 (stereo not given),23%,13%,13%,15%,39%
CC(C)C(C)/C=C\C(C)C1CCC2C3=CC=C4CC(O)CCC4(C)C3CCC21C (stereo not given),-2%,-3%,-9%,-9%,1%
